# Reference: the supplement of paper PMC6555819
# Tests used:
# Assay in all cases: PBM binding z-score (relative to random genomic background probes); higher = stronger binding; sequences stand for … in GC…GCGATTGACAGCGTAGAATGAAGG
# [1] = system: PPARg:RXRa DBDmut IVT, anti-RXR (DBD mutation: RXRa K156A/R161A, NR concentration 270 nM, RXRa partner concentration 90 nM)
# Method in brief: (§1)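 Ligand-free nuclear receptor dimers were bound for 1 h to custom Agilent 4×180K protein-binding microarrays. Detection used antibodies against each partner (one per run). Binding z-scores rest on regression-normalized fluorescence, with random background probes as the reference.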
# [2] = system: PPARg:RXRa IVT, anti-PPARg (NR concentration 270 nM, RXRa partner concentration 90 nM)
# Method in brief: as §1
# [3] = system: PPARg DBDmut:RXRa IVT, anti-PPARg (DBD mutation: PPARg1 K132A/R137A, NR concentration 270 nM, RXRa partner concentration 90 nM)
# Method in brief: as §1
# [4] = system: PPARg DBDmut IVT, anti-PPARg (DBD mutation: PPARg1 K132A/R137A, NR concentration 270 nM)
# Method in brief: as §1
# [5] = system: PPARg homodimer (NR concentration 180 nM)
# Method in brief: as §1
# [6] = system: PXR:RXRa (NR concentration 270 nM, RXRa partner concentration 90 nM)
# Method in brief: as §1
# [7] = system: PXR homodimer (NR concentration 270 nM)
# Method in brief: as §1
# [8] = system: RARa:RXR (NR concentration 270 nM, RXRa partner concentration 90 nM)
# Method in brief: as §1
# [9] = system: RARa homodimer (NR concentration 270 nM)
# Method in brief: as §1
# [10] = system: RARb:RXRa (NR concentration 270 nM, RXRa partner concentration 90 nM)
# Method in brief: as §1
# [11] = system: RARb homodimer (NR concentration 270 nM)
# Method in brief: as §1
# [12] = system: RARg:RXRa (NR concentration 270 nM, RXRa partner concentration 90 nM)
# Method in brief: as §1
# [13] = system: RARg homodimer (NR concentration 270 nM)
# Method in brief: as §1
# [14] = system: RXRa DBDmut IVT, anti-RXR (DBD mutation: RXRa K156A/R161A, NR concentration 90 nM)
# Method in brief: as §1
# [15] = system: RXRa homodimer (NR concentration 180 nM)
# Method in brief: as §1
# [16] = system: THRa:RXRa (NR concentration 90 nM, RXRa partner concentration 90 nM)
# Method in brief: as §1
# [17] = system: THRa homodimer (NR concentration 90 nM)
# Method in brief: as §1
# [18] = system: VDR:RXRa (NR concentration 270 nM, RXRa partner concentration 90 nM)
# Method in brief: as §1
# [19] = system: VDR homodimer (NR concentration 270 nM)
# Method in brief: as §1
Sequence,PBM binding z-score [1],PBM binding z-score [2],PBM binding z-score [3],PBM binding z-score [4],PBM binding z-score [5],PBM binding z-score [6],PBM binding z-score [7],PBM binding z-score [8],PBM binding z-score [9],PBM binding z-score [10],PBM binding z-score [11],PBM binding z-score [12],PBM binding z-score [13],PBM binding z-score [14],PBM binding z-score [15],PBM binding z-score [16],PBM binding z-score [17],PBM binding z-score [18],PBM binding z-score [19]
GCTATGAGTTGAAAGGGCAACCGAATGATTCTCG,0.245,0.754,0.0157,-0.588,0.982,1.62,-0.0077,2.66,0.195,2.45,2.14,2.06,1.7,1.93,2.78,1.17,-0.184,1.2,0.754
ATCTCTAGGTAACAAGATCAGTGAAAGAGAGGAC,3.03,2.72,1.75,1.21,0.336,0.0521,-0.0922,0.158,1.1,0.327,0.262,0.574,0.868,-0.259,0.265,0.927,0.466,0.388,0.364
TCGAGTAAGTTAGGGGCATTCAGAATGGCGTCGA,0.867,-0.26,-1.43,-0.704,0.141,0.512,0.0747,0.66,-0.608,0.456,0.241,0.189,-0.154,0.53,0.495,1.08,-0.16,0.425,0.751
GCGACTGGGGCATCAGCAGGATACCATAACTTAA,3.9,2.61,-1.01,-0.959,-0.175,-0.691,-0.304,-0.475,-0.756,0.233,-0.0166,-0.0136,0.464,-0.418,-0.172,0.271,-0.673,-0.816,-0.734
CGTCCAAGGTCATAGGAGGTCAGTCAAGACAGAT,3.31,4.37,0.231,0.0229,4.04,6.74,4.16,5.99,1.15,5.37,5.57,6.78,7.57,3.37,6.76,5.43,3.34,6.72,4.33
TCTTGTAGATCAACAGGACGTTAAGAAAGATCGA,1.79,0.305,0.99,0.998,0.259,0.135,-0.241,0.574,0.262,-0.11,-0.694,0.531,0.151,0.714,0.45,0.0444,-0.626,0.305,-0.395
CTCGAAAGGTCGGTTGAGCTGAGTATACGGATAA,0.0426,0.318,-0.21,-0.532,0.0115,0.392,-0.439,0.834,0.167,2.58,1.27,2.09,2.29,0.709,1.74,0.825,-0.574,0.528,-0.476
GTACCAAGGTGAATAGGTCGATGATGAGTAGGCG,1.55,2.61,0.551,-0.172,1.08,0.477,0.109,1.13,0.983,2.01,1.77,2.49,1.57,-0.426,1.86,1.52,0.425,0.674,0.182
AGAATGAGGTTATTCGTAGATCAGGGAAGAAAGT,2.54,2.22,0.846,0.521,0.454,1.44,0.494,1.98,0.0936,1.36,0.677,1.86,0.782,2.5,2.29,2.32,0.475,1.78,1.07
TTACCAAGGTGAGCTGAGGTAGTTGATCCAACTC,0.816,1.21,0.143,-0.469,-1.15,0.018,-0.878,1.14,-0.894,0.883,0.264,-0.0541,0.00581,-0.913,-0.0499,3.02,0.0435,-0.45,-0.88
ATCTCTAGGTGACCAAGTTCAGTGAATGCCGAAC,5.31,4.76,1.66,1.14,0.611,2.17,1.7,0.763,-0.118,1.7,1.77,1.24,1.38,0.521,0.867,1.5,0.429,4.77,2.22
TGAATGAGGTTATAGGATCAGGGAACGTTGCAAA,1.16,2.21,0.833,-0.0124,0.65,1.05,0.148,1.82,0.469,1.48,0.349,1.53,0.884,0.852,2.42,2.12,0.489,1.13,0.329
ACTAGTTGGTCAGCTGAGGTCACAAACAATTCGG,1.09,2.67,-0.0448,0.681,2.75,5.42,1.38,4.65,1.05,3.53,4.02,3.8,3.86,0.835,3.71,5.04,4.45,4.24,3.58
ATCTCTTGGTAACAAGTTCAGTGAAAGAGAGGAC,-0.454,0.272,0.927,1.13,0.303,1.67,1.14,0.676,0.0703,1.37,1.67,0.629,1,1.09,0.531,0.831,0.489,1.84,2.61
CCTACTGGGCCACGAAAGGACATTGATTCAGTGA,4.98,5.21,0.3,-0.299,0.467,-0.024,-0.134,0.342,0.45,1.11,1.2,0.593,1.01,-0.0534,-0.0708,1.94,0.069,-0.289,-0.0244
